Bioassay records as filed in PubChem BioAssay.
A selection: hits, their analogues and other compounds. The true share with any hit is near 2.4%.
D2 PAM-1 – Beta-Arrestin HTS for Positive Allosteric Modulators of the Human D2 Dopamine Receptor: Potentiators; AID 624464, 2012; potentiation, % (concentration not given with the values); actives 0.23% (n = 360,000); D(2) dopamine receptor (Homo sapiens), P14416; DiscoveRx D2 beta-arrestin cells, luminescence, 90 min; 100% = 57 uM dopamine signal; in the data active = potentiation above about 50%; inconclusive = mostly about 30% to 49%
Target sequence (P14416 whole entry, looked up): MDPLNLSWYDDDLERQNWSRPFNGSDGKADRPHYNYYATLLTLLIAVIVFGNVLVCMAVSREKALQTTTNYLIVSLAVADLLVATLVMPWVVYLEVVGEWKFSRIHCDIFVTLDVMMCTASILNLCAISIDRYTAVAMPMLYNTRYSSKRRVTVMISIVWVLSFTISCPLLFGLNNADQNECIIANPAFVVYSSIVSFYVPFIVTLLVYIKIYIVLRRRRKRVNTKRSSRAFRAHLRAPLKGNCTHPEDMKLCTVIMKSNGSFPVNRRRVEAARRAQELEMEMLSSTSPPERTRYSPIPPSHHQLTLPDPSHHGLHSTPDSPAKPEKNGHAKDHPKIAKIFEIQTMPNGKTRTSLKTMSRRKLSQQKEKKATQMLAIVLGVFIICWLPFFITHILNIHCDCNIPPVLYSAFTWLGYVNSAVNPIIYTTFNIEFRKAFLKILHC
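PathHunter D2 cells, attached overnight at 37 deg C, received compound in DMSO plus dopamine at EC20 (50 nM final) for 90 min at 37 deg C. Beta-arrestin recruitment was read as luminescence after 1 h with detection reagent at ambient temperature.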
D2 PAM-2 – HTS Assay for Positive Allosteric Modulators of the Human D2 Dopamine Receptor: Primary Screen for Potentiators; HEK293 T-REx D2, calcium flux, EC20 dopamine potentiation; actives 0.34% (n = 340,000); D(2) dopamine receptor (Homo sapiens), P14416; potentiation, % at 10 µM;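 active = potentiation over 3 SD above the plate norm, cut at about 30% in these data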; note: 0% is about no effect
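Calcium flux readout, no-wash dye, 1 read/s. Inducible HEK293 Trex D2 line, overnight 30 C. Compound alone 180 s (agonist flags), then EC20 dopamine, another 180 s to score potentiation.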
D2 ag-1 – Beta-Arrestin HTS for Positive Allosteric Modulators of the Human D2 Dopamine Receptor: Agonists. activation, % (no concentration beside the values). D(2) dopamine receptor (Homo sapiens), P14416. DiscoveRx PathHunter D2 beta-arrestin, luminescence, 90 min; 100% = 57 uM dopamine signal. actives 0.084% (n = 360,000); in the data active = activation above about 40%; inconclusive = between about 15% and that limit
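Agonist mode: compounds alone added to overnight-plated D2 PathHunter cells for 90 min at 37 C, with 57 uM final dopamine (EC100) defining full response. Beta-arrestin recruitment detected by chemiluminescent reagent, read after 1 h at ambient temperature.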
D2 antagonist – HTS Assay for Allosteric Antagonists of the Human D2 Dopamine Receptor: Primary Screen for Antagonists; AID 485344, 2010; inhibition, % at 10 µM; D(2) dopamine receptor (Homo sapiens), P14416; HEK293 TREx D2 cells, calcium flux, dopamine EC80; actives 2% (n = 340,000); in the data active = inhibition above about 30%; inactive = below that, where a call was filed; note: 0% is about no effect
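Inhibition of EC80 dopamine-driven calcium flux, recorded kinetically, defines activity here; cells are a tetracycline-induced HEK293 T-REx line expressing force-coupled D2.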
D2 ag-2 – HTS Assay for Allosteric Agonists of the Human D2 Dopamine Receptor: Primary Screen for Agonists; AID 485358, 2010; activation, % at 2 µM; actives 0.53% (n = 340,000); HEK293 T-REx D2 cells, calcium flux agonist mode;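 active = activation over 3 SD above normal in the single-dose calcium agonist read, cut at about 30% in these data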; note: 0% is about no effect
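In this primary screen, compounds producing a positive calcium signal within 180 s of addition to tetracycline-induced, force-coupled HEK293 Trex D2 cells are flagged; cells are dye-loaded with a no-wash calcium kit beforehand.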
* = called active by the depositor; ? = inconclusive; . = not tested or not shown.

SMILES	D2 PAM-1	D2 PAM-2	D2 ag-1	D2 antagonist	D2 ag-2
O=C(Nc1ccc(S(=O)(=O)Nc2ncccn2)cc1)c1cccnc1	1	6	1	42*	0
C=CCc1cc(Cl)ccc1OCCN(C)C	-14	-15	-1	53*	1
Cc1cc(C)c(C#N)c(SCc2cn3ccccc3n2)n1	-11	4	1	-9	0
N=C1/C(=C/c2cccn2Cc2ccc(F)cc2)C(=O)N=C2SC=CN12	10	0	-2	15	-1
CCOC(=O)CC1=C(C#N)C(c2cccnc2)C(C(=O)OCC)=C(N)O1 (stereo not given)	-9	2	-1	38*	0
O=C1N/C(=C/c2cccs2)C(=O)N1Cc1ccccc1F	-1	19	-5	3	0
COc1ccc2nc(N=NC3=C(O)CC(C)(C)CC3=O)sc2c1	-6	-3	-1	34*	-1
OCC1(Cc2cccc(F)c2)CCN(Cc2ccc3cccc(F)c3n2)CC1	-12	-19	-3	40*	0
CC(C)(C)CC(C)(C)N=C1NS(=O)(=O)c2cc([N+](=O)[O-])ccc21	29	8	?	15	1
CCC12CN3CC(C)(CN(C1)C3c1ccc(O)cc1O)C2=O (stereo not given)	.	-4	.	.	1
CN(C)CC/C=C1\c2ccccc2Sc2cc(F)c(Cl)cc21	-17	.	-5	.	.
COc1ccccc1-n1cnc2c(c1=O)c1nc3ccccc3nc1n2-c1ccc(C)cc1	-14	33*	-4	-24	-2
Cc1ccc2c(=O)cc(C(=O)Nc3nnc(C)s3)oc2c1	.	2	.	.	0
COC(=O)c1ccc(OC(=O)CN2C(=O)c3ccccc3C2=O)cc1	75*	-4	3	-10	0
COc1cc(N)c(Cl)cc1C(=O)OCC(=O)N1CCCC1	-9	-12	-13	32*	1
Cc1ccccc1NC(=O)Cn1c(=O)n(Cc2ccc3c(c2)OCO3)c(=O)c2ccc(C(=O)NC3CCCCC3)cc21	.	0	.	.	0
O=C1O/C(=C/c2ccccc2)c2ccccc21	19	0	2	-2	-1
Cc1ccc2[nH]c3c(c2c1)CN(C)CC3	-36	-30	-3	31*	2
C1=C(c2ccccc2)CCN(c2ncnc3nc[nH]c23)C1	-3	4	2	-13	0
Cc1ccc([C@H]2C[C@H](n3cc(-c4ccc(F)cc4)nn3)[C@@H](O)CN2C(=O)C2CCCCC2)cc1	-6	.	2	.	.
O=C(Nc1ccc(CN2CCOCC2)cc1)c1ccc(-c2cccc([N+](=O)[O-])c2)o1	-11	-15	3	6	-2
COc1cc(/C=N/NC(=O)C(=O)NCc2cccnc2)ccc1O	-16	-20	-4	6	-1
Cn1c(SCc2cc(=O)c3cc(Cl)ccc3[nH]2)nnc1-c1ccccc1	.	.	.	.	0
COc1ccc(S(=O)(=O)N(CC(=O)NCc2ccncc2)c2ccc(C)cc2)cc1Br	-4	1	-1	33*	0
Cc1cccc(OCC(=O)Nc2ccc3nc(C)sc3c2)c1	-5	34*	-3	-7	-1
SMILES	D2 PAM-1	D2 PAM-2	D2 ag-1	D2 antagonist	D2 ag-2
COc1ccc(C2=NC(C)(C)N(CC(=O)Nc3cccc(C)c3)C2=O)cc1	.	2	.	.	0
O=C1CSC(c2cccc([N+](=O)[O-])c2)N1Cc1ccccc1 (stereo not given)	-3	-10	7	30*	-1
O=S(=O)([N-]c1nc2ccccc2nc1-[n+]1ccccc1)c1ccc(F)cc1	-22	-6	-1	-22	0
Cc1cc(C)cc(NC(=O)CSc2ccc(-c3ccccn3)nn2)c1	-19	2	3	-2	-1
CCCCCn1c(=O)c(C(=O)c2ccccc2)nc2ccccc21	2	16	0	1	0
CCc1cccc(C)c1NC(=O)c1ccc(CN2CCc3ccccc3C2)cc1	-35	-27	-2	55*	-1
Cc1noc(COc2ccccc2OCC(N)=O)n1	-8	.	-5	.	.
O=C(c1ccc(Br)o1)N1CCC(Cc2ccccc2)CC1	-14	8	-4	49*	-1
COc1ccccc1NC(=O)N1CCCC1C(=O)NCc1ccc2c(c1)OCO2 (stereo not given)	-8	-8	-4	0	-1
COc1ccc(NC(=O)c2ccc(-n3cccn3)c([N+](=O)[O-])c2)cc1	5	-5	-1	45*	0
COc1ccc(CNC(=O)/C(C)=C\C(=O)O)cc1	-8	1	1	36*	0
O=C(NCc1nnc(SCC(=O)N2CCCC2)o1)c1c(F)cccc1F	16	-8	-3	32*	2
COc1ccccc1CNC(=O)c1cc(S(=O)(=O)N2CCCCCC2)cn1C	.	-11	.	.	0
CC(=O)N1CCN(c2ccc([N+](=O)[O-])cc2)CC1	-6	4	-1	-4	0
CCOc1ccc(N(C(=O)Cn2nnc3ccccc32)C(C(=O)NC(C)(C)CC)c2cccn2C)cc1 (stereo not given)	-19	4	0	-6	1
Cc1cc(O)ccc1NC(=O)CCN1C(=O)c2ccc([N+](=O)[O-])cc2C1=O	73*	4	?	27	-1
COc1cc2[nH]c(C(=O)N3CCN(C)CC3)cc2c(OC)c1OC	-4	8	-3	5	2
CC1CCc2onc(C(=O)N3CCN(c4ccc(F)cc4)CC3)c2C1 (stereo not given)	.	2	.	.	-3
CC(=O)c1coc2ccc(OCCN3CCCCC3)cc12	-22	-24	0	42*	0
O=C(NC1CCN(Cc2ccccc2)CC1)c1cccc(OC(F)F)c1	-24	-22	-3	81*	0
CCCCCc1c(C)nc(N2CCc3ccccc3C2)[nH]c1=O	-16	-14	-4	32*	-2
COc1ccccc1NS(=O)(=O)c1ccc(C)c(C(=O)NC2CCN(Cc3ccccc3)CC2)c1	-41	-19	-4	77*	0
CCN(CC(N)=O)S(=O)(=O)c1ccc(F)cc1	-2	-11	2	6	1
Cc1c(C(=O)Nc2ccc(F)c(Cl)c2)sc2nc3n(c(=O)c12)CCC3	.	-2	.	.	0
